# Laboratory results: ChEMBL document CHEMBL3988442, “University of Dundee, Small-Polar-MMV Screening Library” (2021)
# For some assays here: Entries with a potency or affinity are not part of this list.
# How the values were obtained:
# Set-up in all cases: scale not given: direction of the effect not stated beside the values
# [1] = target: Protein translocase subunit SecA (Escherichia coli (strain K12)) (UniProt P10408); assay: Assay to Identify E. coli SecA ATPase Inhibitors; format: functional; conditions: 30 µM
# Protein translocase subunit SecA (Escherichia coli (strain K12)), sequence (P10408 whole entry): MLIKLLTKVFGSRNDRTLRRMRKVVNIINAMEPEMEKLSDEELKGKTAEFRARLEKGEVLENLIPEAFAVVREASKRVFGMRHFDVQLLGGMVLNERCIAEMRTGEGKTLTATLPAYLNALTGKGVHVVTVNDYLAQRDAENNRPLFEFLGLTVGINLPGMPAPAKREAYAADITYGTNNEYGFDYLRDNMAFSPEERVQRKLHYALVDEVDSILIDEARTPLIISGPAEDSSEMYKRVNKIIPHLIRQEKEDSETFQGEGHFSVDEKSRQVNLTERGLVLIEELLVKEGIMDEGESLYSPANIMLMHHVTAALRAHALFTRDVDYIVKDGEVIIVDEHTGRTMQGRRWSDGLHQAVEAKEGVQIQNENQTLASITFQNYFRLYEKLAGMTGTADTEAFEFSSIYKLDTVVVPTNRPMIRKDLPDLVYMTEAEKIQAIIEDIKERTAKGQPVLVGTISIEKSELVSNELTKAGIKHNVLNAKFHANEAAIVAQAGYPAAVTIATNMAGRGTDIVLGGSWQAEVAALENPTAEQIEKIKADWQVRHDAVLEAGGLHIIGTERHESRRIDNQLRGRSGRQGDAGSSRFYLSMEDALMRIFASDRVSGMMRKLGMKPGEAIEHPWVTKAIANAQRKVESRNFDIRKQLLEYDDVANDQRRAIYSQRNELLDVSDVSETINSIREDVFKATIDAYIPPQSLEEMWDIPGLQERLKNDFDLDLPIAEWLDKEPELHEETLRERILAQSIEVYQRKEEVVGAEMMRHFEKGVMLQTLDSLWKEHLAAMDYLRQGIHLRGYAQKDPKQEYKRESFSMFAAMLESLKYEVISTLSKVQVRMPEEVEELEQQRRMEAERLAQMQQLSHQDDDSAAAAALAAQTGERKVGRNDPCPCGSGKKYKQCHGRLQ
# [2] = target: T1, Ubiquitin-activating enzyme e1, putative (Leishmania donovani (strain BPK282A1)) (UniProt E9BSI1); assay: Leishmania donovani Ubiquitin Activating Enzyme (LdE1); format: functional; conditions: 30 µM
# T1 sequence (whole entry): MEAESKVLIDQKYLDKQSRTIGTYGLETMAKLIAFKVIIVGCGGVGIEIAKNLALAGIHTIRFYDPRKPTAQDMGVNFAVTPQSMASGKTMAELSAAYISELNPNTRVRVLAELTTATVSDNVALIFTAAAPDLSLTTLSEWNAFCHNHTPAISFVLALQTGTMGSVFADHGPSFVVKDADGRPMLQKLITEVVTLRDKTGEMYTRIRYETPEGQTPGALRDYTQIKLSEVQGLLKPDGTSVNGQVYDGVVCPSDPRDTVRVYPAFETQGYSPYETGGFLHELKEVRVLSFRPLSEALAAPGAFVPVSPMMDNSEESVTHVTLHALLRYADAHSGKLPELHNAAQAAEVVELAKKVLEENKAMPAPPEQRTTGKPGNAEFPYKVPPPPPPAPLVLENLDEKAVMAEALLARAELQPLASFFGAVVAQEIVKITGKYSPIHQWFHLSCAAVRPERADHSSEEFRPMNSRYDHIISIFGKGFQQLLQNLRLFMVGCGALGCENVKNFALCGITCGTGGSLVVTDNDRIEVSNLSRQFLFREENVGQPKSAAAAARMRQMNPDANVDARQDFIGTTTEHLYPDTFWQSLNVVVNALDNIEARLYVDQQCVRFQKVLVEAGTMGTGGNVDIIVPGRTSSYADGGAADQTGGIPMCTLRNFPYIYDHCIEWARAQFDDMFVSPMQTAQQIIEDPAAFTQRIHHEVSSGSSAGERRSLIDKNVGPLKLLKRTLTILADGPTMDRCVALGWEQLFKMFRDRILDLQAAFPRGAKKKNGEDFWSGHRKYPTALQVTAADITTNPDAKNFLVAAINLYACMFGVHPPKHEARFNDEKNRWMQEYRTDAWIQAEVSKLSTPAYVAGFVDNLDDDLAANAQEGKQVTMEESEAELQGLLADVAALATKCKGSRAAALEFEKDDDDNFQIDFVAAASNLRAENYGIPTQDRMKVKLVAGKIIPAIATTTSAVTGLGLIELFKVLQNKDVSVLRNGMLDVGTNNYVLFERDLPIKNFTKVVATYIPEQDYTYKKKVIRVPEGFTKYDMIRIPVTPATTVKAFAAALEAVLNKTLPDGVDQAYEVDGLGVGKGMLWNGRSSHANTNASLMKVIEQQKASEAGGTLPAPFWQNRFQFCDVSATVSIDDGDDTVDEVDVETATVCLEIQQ
# [3] = target: AMP-activated protein kinase, AMPK (Homo sapiens) (UniProt P54646+O43741+P54619+Q9UGJ0+Q9Y478+Q13131+Q9UGI9); assay: AMP-dependent Kinase enzyme assay. An in vitro enzyme assay that detects ADP turnover that is directly proportional to AMPK activity. This uses naive AMPK that is activated during the assay with MK-8722; format: functional; conditions: 30 µM
# [4] = target: Sialic acid-binding Ig-like lectin 9 (Homo sapiens) (UniProt Q9Y336); assay: Hs-Siglec9 ALPHAscreen SOP 20170721; conditions: 10 µM
# Sialic acid-binding Ig-like lectin 9 (Homo sapiens), sequence (Q9Y336 whole entry): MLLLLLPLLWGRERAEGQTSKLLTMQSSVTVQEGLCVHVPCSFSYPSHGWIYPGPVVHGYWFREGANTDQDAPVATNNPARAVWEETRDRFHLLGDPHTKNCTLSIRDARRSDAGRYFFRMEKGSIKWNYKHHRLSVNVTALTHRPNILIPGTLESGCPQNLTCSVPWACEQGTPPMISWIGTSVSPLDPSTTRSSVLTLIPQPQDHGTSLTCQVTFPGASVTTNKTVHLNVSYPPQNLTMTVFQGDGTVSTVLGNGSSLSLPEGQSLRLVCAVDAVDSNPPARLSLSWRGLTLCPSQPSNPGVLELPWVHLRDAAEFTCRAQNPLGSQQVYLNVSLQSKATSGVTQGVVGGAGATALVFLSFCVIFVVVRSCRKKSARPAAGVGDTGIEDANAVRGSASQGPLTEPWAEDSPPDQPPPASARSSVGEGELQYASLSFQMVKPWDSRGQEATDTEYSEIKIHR
# Trypanosoma cruzi = assay: Trypanosoma cruzi phosphomannomutase and mannose-1-phosphate guanylyltransferase assay; format: functional; conditions: 10 µM
# [5] = target: T2, Arginase-2, mitochondrial (Homo sapiens) (UniProt P78540); assay: in vitro enzyme assay to detect the production of urea directly proportional to the activity of Arginase II; format: functional; conditions: 33.3 µM; note: in the data most compounds retested in dose-response had high values
# T2 sequence (whole entry): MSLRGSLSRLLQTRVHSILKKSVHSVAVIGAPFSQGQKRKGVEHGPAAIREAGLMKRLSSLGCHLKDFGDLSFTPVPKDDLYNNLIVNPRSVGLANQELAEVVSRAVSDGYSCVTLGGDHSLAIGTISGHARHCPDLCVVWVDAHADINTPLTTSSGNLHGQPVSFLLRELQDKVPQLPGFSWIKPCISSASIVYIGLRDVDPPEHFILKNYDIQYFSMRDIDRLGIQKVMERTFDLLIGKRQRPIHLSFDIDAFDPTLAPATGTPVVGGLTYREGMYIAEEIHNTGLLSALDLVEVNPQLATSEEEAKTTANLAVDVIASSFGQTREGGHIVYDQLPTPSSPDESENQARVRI
# [6] = target: T3, Proteasome subunit beta (Trypanosoma cruzi) (UniProt O96673); assay: Trypanosoma cruzi proteasome chymotrypsin-like activity (TcProtChymo) assay.; note: in the data most compounds retested in dose-response had high values; format: functional; conditions: 9.37 µM
# T3 sequence (whole entry): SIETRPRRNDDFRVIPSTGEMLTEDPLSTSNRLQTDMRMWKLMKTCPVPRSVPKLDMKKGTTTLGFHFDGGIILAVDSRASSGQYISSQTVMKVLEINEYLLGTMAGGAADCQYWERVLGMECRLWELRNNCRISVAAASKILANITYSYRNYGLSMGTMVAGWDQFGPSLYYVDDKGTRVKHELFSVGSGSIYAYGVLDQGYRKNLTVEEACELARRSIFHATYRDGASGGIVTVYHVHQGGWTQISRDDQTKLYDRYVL
# Homo sapiens = organism: Homo sapiens; assay: To identify inhibition of the IFN signalling (Jak-Stat) pathway via expression of an eGFP reporter gene under the control of an IFN-stimulated response element (ISRE) containing MxA promoter.; format: functional; conditions: 30 µM
# [7] = target: T4, Tyrosyl-tRNA synthetase, putative (Trypanosoma cruzi (strain CL Brener)) (UniProt Q4DSP6); assay: Trypanosoma cruzi tyrosyl tRNA synthetase (TcYRS) _High Tyrosine SOP; format: functional; conditions: 30 µM; note: in the data most compounds retested in dose-response had high values
# T4 sequence (whole entry): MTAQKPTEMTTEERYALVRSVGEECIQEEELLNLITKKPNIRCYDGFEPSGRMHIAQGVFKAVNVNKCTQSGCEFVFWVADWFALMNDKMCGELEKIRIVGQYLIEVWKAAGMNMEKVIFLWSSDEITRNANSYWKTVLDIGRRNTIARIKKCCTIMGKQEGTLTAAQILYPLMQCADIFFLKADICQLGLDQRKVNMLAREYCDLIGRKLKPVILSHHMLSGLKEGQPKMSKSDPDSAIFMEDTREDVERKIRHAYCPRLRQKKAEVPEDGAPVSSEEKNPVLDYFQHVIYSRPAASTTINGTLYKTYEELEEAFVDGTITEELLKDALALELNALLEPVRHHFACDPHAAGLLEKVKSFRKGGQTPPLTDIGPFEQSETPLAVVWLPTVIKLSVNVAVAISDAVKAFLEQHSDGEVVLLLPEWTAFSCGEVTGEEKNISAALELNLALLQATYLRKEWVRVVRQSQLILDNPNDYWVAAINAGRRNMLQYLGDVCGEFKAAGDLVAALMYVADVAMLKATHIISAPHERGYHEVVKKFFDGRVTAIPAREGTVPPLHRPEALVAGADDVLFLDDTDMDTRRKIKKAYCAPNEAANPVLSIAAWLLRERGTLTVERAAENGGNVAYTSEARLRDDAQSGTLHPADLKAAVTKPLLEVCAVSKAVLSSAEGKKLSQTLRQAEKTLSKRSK
# [8] = target: T4, Tyrosyl-tRNA synthetase, putative (Trypanosoma cruzi (strain CL Brener)); assay: Trypanosoma cruzi tyrosyl tRNA synthetase (TcYRS) SOP; format: functional; conditions: 30 µM
# [9] = target: Chromo domain-containing protein 1 (Saccharomyces cerevisiae (strain ATCC 204508 / S288c) (Baker's yeast)) (UniProt P32657); assay: ScCHD-1 Enzyme Inhibition Assay; format: functional; conditions: 30 µM; note: in the data most compounds retested in dose-response had high values
# Chromo domain-containing protein 1 (Saccharomyces cerevisiae (strain ATCC 204508 / S288c) (Baker's yeast)), sequence (P32657 whole entry, the tested form may be a part): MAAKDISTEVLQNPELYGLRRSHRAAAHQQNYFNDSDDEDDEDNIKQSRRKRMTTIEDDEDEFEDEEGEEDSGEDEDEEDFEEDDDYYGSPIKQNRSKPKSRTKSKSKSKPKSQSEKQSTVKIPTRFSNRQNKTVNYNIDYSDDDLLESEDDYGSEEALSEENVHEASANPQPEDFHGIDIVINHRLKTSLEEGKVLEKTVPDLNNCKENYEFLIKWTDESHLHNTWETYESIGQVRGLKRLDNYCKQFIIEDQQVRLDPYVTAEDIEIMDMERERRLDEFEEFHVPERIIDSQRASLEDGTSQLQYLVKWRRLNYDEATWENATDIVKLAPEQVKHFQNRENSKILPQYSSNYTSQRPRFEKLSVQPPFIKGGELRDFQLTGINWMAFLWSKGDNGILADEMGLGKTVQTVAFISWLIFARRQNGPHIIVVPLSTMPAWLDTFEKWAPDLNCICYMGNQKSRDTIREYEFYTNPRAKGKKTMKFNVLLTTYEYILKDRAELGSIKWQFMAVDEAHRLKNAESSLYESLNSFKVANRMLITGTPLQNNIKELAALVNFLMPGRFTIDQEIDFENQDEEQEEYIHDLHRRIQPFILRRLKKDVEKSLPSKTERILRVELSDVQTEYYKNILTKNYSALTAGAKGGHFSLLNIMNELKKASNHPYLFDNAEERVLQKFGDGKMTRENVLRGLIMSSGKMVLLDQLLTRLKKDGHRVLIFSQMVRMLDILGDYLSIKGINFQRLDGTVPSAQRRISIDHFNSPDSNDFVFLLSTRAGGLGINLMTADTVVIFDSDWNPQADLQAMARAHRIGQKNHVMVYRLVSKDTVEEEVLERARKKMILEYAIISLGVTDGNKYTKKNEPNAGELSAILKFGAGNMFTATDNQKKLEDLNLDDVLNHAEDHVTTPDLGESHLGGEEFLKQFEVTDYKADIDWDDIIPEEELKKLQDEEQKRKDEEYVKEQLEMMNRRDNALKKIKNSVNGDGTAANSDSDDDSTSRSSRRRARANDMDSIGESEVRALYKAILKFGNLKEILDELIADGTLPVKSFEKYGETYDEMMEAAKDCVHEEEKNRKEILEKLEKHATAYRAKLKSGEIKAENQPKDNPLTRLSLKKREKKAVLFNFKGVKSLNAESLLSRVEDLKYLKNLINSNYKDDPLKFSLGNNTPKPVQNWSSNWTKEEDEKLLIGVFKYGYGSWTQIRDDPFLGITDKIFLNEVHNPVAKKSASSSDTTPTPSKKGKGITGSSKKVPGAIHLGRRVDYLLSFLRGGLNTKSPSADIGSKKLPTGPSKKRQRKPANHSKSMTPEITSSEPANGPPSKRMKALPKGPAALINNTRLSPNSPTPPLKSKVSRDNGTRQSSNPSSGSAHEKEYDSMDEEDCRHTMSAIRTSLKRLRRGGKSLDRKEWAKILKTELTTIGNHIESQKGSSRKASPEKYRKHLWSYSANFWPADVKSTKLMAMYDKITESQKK
Compound,Percent Effect [1] [%],Percent Effect [2] [%],Percent Effect [3] [%],Percent Effect [4] [%],Percent Effect (Trypanosoma cruzi) [%],Percent Effect [5] [%],Percent Effect [6] [%],Percent Effect (Homo sapiens) [%],Percent Effect [7] [%],Percent Effect [8] [%],Percent Effect [9] [%]
COc1ncccc1CN1Cc2nnn(C)c2C(COCC2CC2)C1 (stereo not given),-1.6,7.79,4.07,-3.49,-5.62,3.23,1.92,2.8,4.23,14.1,-4.09
Cc1cc(CN2CCN(C(=O)Nc3cccnc3)CC2)on1,-2.38,15.8,-3.05,8.98,-2.63,4.6,4.51,-11.1,6.37,17.1,-2.69
Cc1cc(S(=O)(=O)N2CCCc3ccc(F)cc32)sc1C(=O)O,-6.14,0,3.45,0.802,-1.85,4.69,1.74,12.6,-23.5,-33.3,-2.04
CN(CC1CCCCO1)C(=O)c1ccnc(OC2CCC2)c1 (stereo not given),3.17,0,-6.16,1.71,6.18,10.9,8.62,29.6,-1.59,0,-2.67
Cc1cc(C)c(CNC(=O)N2CCCC2c2ccccc2)c(=O)[nH]1 (stereo not given),-1.29,-77.2,4.12,3.59,3.59,3.23,19.4,-0.586,3.12,17.7,-23.8
Cc1cc2c(cc1C)C(NCc1nnc3n1CCCCC3)CCCO2 (stereo not given),0.0306,2.7,-8.53,10.2,6.94,17.1,0.944,-23.2,2.15,6.17,-5.02
Cn1nccc1-c1ccc2nc(C3CCN(CCO)CC3)nn2c1,-3.12,13.3,0.376,3.71,1.35,-54.7,13.5,3.01,5.21,22.5,-7.82
CCc1cc(NCC(O)CN2CCCCC2)n2ncnc2n1 (stereo not given),-4.14,7.89,2.69,4.78,1.27,-2.37,15.2,3.03,4.25,13,-4.78
COC(=O)c1ccc(N2CCN(CCN3CCOCC3)C(C)C2)cc1 (stereo not given),-7.58,15.8,-5.32,3.41,-0.467,-1.8,2.96,-10.7,7.39,13.6,-4.27
Cc1ccccc1CN1CCN(CC(=O)Nc2cccnc2)CC1,-3.14,15.6,-360,-1.61,6.95,3.58,11.1,12.5,4.76,18.8,-2.58
COc1ccccc1CC(=O)NS(=O)(=O)c1ccc(C(N)=O)cc1,-0.063,0,0.334,0.784,-0.374,9.25,1.35,-4.28,3.88,-2.44,-0.229
c1cnn(-c2ccc(CN3CCOC(Cn4cncn4)C3)cc2)c1 (stereo not given),-2.23,12.7,0.7,6.36,2.74,1.52,-2.21,-11.6,7.39,13.9,-8.36
Cn1cc(C(=O)NCc2cn3c(n2)CN(CC2CCOCC2)CC3)cn1,-2.09,5.41,26.2,-3.62,-1.95,1.67,11.9,20.1,7.92,15.8,-0.801
N#Cc1cc(NC(=O)c2ccccc2)ccc1N1CCC(O)CC1,-0.198,10.8,-7.93,6.67,2.51,9.05,10,-5.21,1.59,9.76,-2.82
Cc1cc(C)c2nc(CN3CC[C@@H](O)C3)cc(O)c2c1,-2.1,0,0.932,1.78,-1.16,-3.81,11.9,-16.8,13.2,19.5,-5.98
Fc1ccc(CN2CCCC(c3nnc(-c4cnccn4)o3)C2)cc1F (stereo not given),-9.81,14.9,-1.12,9.24,-0.198,-3.02,12,1.34,6.45,14.3,-26.6
CCCn1c(C)c(CC(=O)NC)c2c1CC(C)(C)CC2=O,-4.47,2.6,-16,0.225,-1.08,-6.9,2.66,2.97,5.38,8.64,2.86
CNc1cccc(C2CCCN(C(=O)c3ccncc3)C2)n1 (stereo not given),-4.49,6.76,12.2,0.305,4.74,-0.232,8.27,-2.26,6.45,11.7,-14.3
Cc1nc(C)n(CC2CCCN(Cc3cccc(C#N)c3)C2)n1 (stereo not given),-3.63,-18.9,-7.23,5.42,-1.23,-7.62,5.59,3.79,6.4,13.6,-5.48
CC(C)c1cnc(CNc2c(F)cccc2-n2cccn2)o1,1.05,-1.39,-3.66,6.14,1.26,12.4,11.2,-14.6,-1.05,0,0.741
CCC(NC(=O)C1CCN(S(C)(=O)=O)CC1)c1ccc(OC)c(C)c1 (stereo not given),-0.552,2.6,0.574,27.4,4.03,-4.14,15.3,-3.86,2.15,1.24,120
Cc1ccccc1-c1cc(NC(=O)CC(C)C)n(CCO)n1,-2.35,2.63,-11.8,0.669,-6.33,2.37,5.46,0.574,3.19,5.2,-3.67
CN(Cc1cccc(Cl)c1)S(=O)(=O)N1CCOCC1,-3.38,10.5,6.62,-2.67,4.58,-5.92,23.9,-6.09,1.06,15.6,-2.59
Cc1cccc(-n2cc(C(=O)N3CCn4c(C)nnc4C3)nn2)c1,-9.19,-2.74,2.62,0.154,-4.17,-8.38,3,21.1,3.12,1.24,0.00385
Cc1ncsc1C(=O)N(C)Cc1cccc(Cl)c1,0.989,18.4,-2.9,-2.59,2.44,-2.3,20.6,7.48,5.39,19.5,-10.9
